tim10-1 inh – tim10-1 yeast growth inhibition | S. cerevisiae tim10-1 ts strain growth, BacTiter-Glo, 24 h | inhibition, % at 20 µM | 330,000 compounds, 2.2% hits;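 active means inhibition of at least 40%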;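 further: mutant grown at 25 °C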
NALP1 inh – blocks the NALP1 inflammasome reconstituted in yeast | AID 2071 | inhibition, % at 10 µM | 280,000 compounds, 0.61% hits | S. cerevisiae NALP1/ASC/caspase-1 growth, X-gal OD620, 72 h; in the data active means inhibition mostly above about 24%, no sharp cut-off; inactive means mostly below about 32%
tim23-1 inh – tim23-1 yeast growth inhibition; S. cerevisiae tim23-1 growth, BacTiter-Glo luminescence, 24 h; 330,000 compounds, 1.3% hits; inhibition, % at 20 µM;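 active means growth inhibition of the mutant yeast at or above 50%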;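 further: temperature-sensitive mutant grown at 25 °C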
TIM10 inh – inhibits growth of TIM10 yeast strain; S. cerevisiae TIM10 strain growth, BacTiter-Glo luminescence, 24 h; inhibition, % at 10 µM; 330,000 compounds, 1.4% hits; AID 463195;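 active means inhibition of 40% or more at the single tested concentration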;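 further: wild-type TIM10 isogenic control strain grown at permissive 25 °C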
NALP3 yeast inh – NALP3 inhibition in yeast | Yeast reconstituted NLRP3/ASC/caspase-1, beta-gal luminescence, 24 h | inhibition, % at 10 µM | AID 2825 | 330,000 compounds, 0.39% hits;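 active means inhibition of 50% or more; inactive means inhibition below 50%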
tim10-1 conf – tim10-1 yeast growth inhibition, confirmed. shares compounds with tim10-1 inh. S. cerevisiae tim10-1 ts strain growth, BacTiter-Glo, 24 h. inhibition, % at 20 µM. 7,400 compounds, 56% hits. AID 463213;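 active means inhibition of yeast growth at or above a set limit in either of two repeat tests at 20 µM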;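 further: tim10-1 mutant grown at permissive 25 °C to find synthetic lethal compounds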
Each line names hits and unclear results; the compound was inactive in the other large screens (follow-up assays come after a bar, where shown). The list is not random: actives were taken first. Their share in the collection is about 4.1%.

COc1ccc(C(=O)NN2C(=O)C3CCC(C)(C2=O)C3(C)C)cc1 (stereo unspecified)	none
Cc1nc2c3cc(F)ccc3n(Cc3ccccc3F)c2s1	tim10-1 inh 42 (no result: NALP1 inh) | tim10-1 conf inactive
Cn1ncc(SCc2ccccc2)c(Cl)c1=O	none
COc1ccc(N2CCC(CNC(=O)Nc3ccccc3)C2)cc1 (stereo unspecified)	tim10-1 inh 41.3 | tim10-1 conf 32.9
N#Cc1ccc(OCC(=O)N2CCCC2=O)cc1	none (no result: NALP1 inh)
Cc1ccccc1Nc1nnc(SCC(=O)NCC2CCCO2)s1 (stereo unspecified)	none (no result: NALP1 inh)
COc1cc2c(c3oc(-c4ccccc4)cc(=O)c13)C=CC(C)(C)O2	tim10-1 inh 47 | tim10-1 conf inactive
C=CCn1c(SCc2ccc(C#N)cc2)nnc1-c1cccc(Cl)c1	tim10-1 inh 46 | tim10-1 conf inactive
CC(C)c1ccc(S(=O)(=O)Nc2ccc(SC(F)F)cc2)cc1	tim10-1 inh 49.7 | tim10-1 conf 28.0
O=C(Nc1ccc(Cl)c(Cl)c1)Oc1ccc(NC(=O)c2ccco2)cc1	tim10-1 inh 43.7, NALP1 inh 99.7 | tim10-1 conf inactive
COc1ccc(OC)c(NC(=O)C2CC(=O)N(c3ccc(Br)cc3)C2)c1 (stereo unspecified)	tim10-1 inh 42.7 (no result: NALP1 inh) | tim10-1 conf inactive
CCc1nc(N2CCCCC2C)c2oc3ccccc3c2n1 (stereo unspecified)	tim10-1 inh 48.1 | tim10-1 conf inactive
CSc1ccc(S(=O)(=O)N2CCC(C(=O)N3CCc4ccccc4C3)CC2)cc1	tim10-1 inh 42.9 | tim10-1 conf inactive
COc1cc(C)c(C)cc1S(=O)(=O)N1CCCCC1c1cccnc1 (stereo unspecified)	tim10-1 inh 41 | tim10-1 conf inactive
COc1cc(Cl)c(C)cc1NC(=O)CSc1nnc(-c2ccccn2)n1Cc1ccco1	none
O=C1CC(Sc2cccs2)C(=O)N1c1ccccc1 (stereo unspecified)	tim10-1 inh 42 | tim10-1 conf 40
Cc1nc(SC2CC(=O)N(c3ccccc3)C2=O)n[nH]1 (stereo unspecified)	none
CC(NC(=O)CN1CCN(C(=O)c2cccs2)CC1)c1ccc(F)cc1F (stereo unspecified)	none (no result: NALP1 inh)
Clc1nc(-c2ccccc2)cc(-c2ccccc2)n1	tim10-1 inh 43 | tim10-1 conf inactive
COc1cc(/C=N/N(c2ccccc2)c2ccccc2)ccc1O	none
CN(CC1COc2ccccc2O1)C(=S)Nc1ccccc1 (stereo unspecified)	tim10-1 inh 42 (no result: NALP1 inh) | tim10-1 conf inactive
COc1nc(N)nc(N)c1NS(=O)(=O)c1ccc(C)cc1	none
CCOc1ccc(Br)cc1S(=O)(=O)Nc1ccc(Cl)c(S(=O)(=O)N(CC)c2ccccc2)c1	none
Cc1ccc(S(=O)(=O)N(C)C)cc1NC(=O)COC(=O)Cc1cccs1	none (no result: NALP1 inh)
COc1ccc(-c2cc(C(=O)N3CCN(Cc4ccccc4)CC3)no2)cc1OC	none
Cc1c(C)n(C)c2ccc(C(=O)Nc3cccc4ccccc34)cc12	tim10-1 inh 43 | tim10-1 conf 32
COc1ccc(N(CC(=O)N2CCN(Cc3ccccc3)CC2)S(C)(=O)=O)cc1Cl	none
Cc1cccc(-c2cc3nc(C)cc(NCCCN(C)C)n3n2)c1	none
Cc1ccc(NC(=S)Nc2cccc3ccccc23)cc1F	tim10-1 inh 49 | tim10-1 conf inactive
O=C(CCc1nnc2n(Cc3ccc(Cl)cc3)c(=O)c3ccccc3n12)N1CCN(c2ccccn2)CC1	tim10-1 inh 44 | tim10-1 conf inactive
Cc1ccc(-n2ncc3c2CC(C)(C)CC3NC(=O)c2ccccn2)cc1 (stereo unspecified)	tim10-1 inh 53 | tim10-1 conf inactive
O=C(NC(=S)Nc1ccc(Cl)cn1)C12CC3CC(CC(C3)C1)C2	tim10-1 inh 40.4 | tim10-1 conf inactive
CCCc1cc(C(=O)NNC(=S)Nc2cccc(C)c2)cs1	tim10-1 inh 46.7 | tim10-1 conf inactive
C=CCSc1n[nH]c(-c2cccs2)n1	none
CCOC(=O)C1CCN(C(=O)CN2C(=O)COc3ccc(C(C)(C)C)cc32)CC1	tim10-1 inh 43.7 | tim10-1 conf inactive
COc1ccc(C2=CC(c3c(C)nn(-c4ccccc4)c3Cl)n3nnnc3N2)cc1OC (stereo unspecified)	none
Cc1cc(C)n(-c2cc(N3CCOCC3)nc(-c3ccccc3)n2)n1	tim10-1 inh 52.4 | tim10-1 conf inactive
COc1ccc(S(=O)(=O)NCCc2nnc3ccc(SCc4cccnc4)nn23)cc1	none
COc1ccccc1C(=O)OCC(=O)Nc1ccc(Cl)cn1	none
O=C(NCc1cc(F)ccc1F)C1CCC(=O)N(C2CCCCCC2)C1 (stereo unspecified)	none
Cc1ccc(S(=O)(=O)N(C)C)cc1NC(=S)NC(C)CCCC(C)C (stereo unspecified)	none
Cc1cc(C(=O)Nc2ccc(Br)cc2)cs1	none
CCC(C(=O)OCC(=O)Nc1ccc(C(N)=O)cc1)c1ccccc1 (stereo unspecified)	none
N/C(=N\OC(=O)c1cccc([N+](=O)[O-])c1)c1ccccn1	tim10-1 inh 41.6 | tim10-1 conf inactive
O=C(N/N=C/c1ccccn1)c1cc(-c2ccc(Br)cc2)nc2ccccc12	tim10-1 inh 44 | tim10-1 conf inactive
CC(C)c1ccc(S(=O)(=O)N2CCN(CC(=O)Nc3ccc4c(c3)OCO4)CC2)cc1	tim10-1 inh 52.1 | tim10-1 conf 40.5
CCCCn1nc(C(=O)Nc2c(C)n(C)n(-c3ccccc3)c2=O)c2ccccc2c1=O	none (no result: NALP1 inh)
CCN(CC)c1ccc(NC(=O)CN2C(=O)CSc3ncccc32)c(C)c1	none
CCC(C(=O)N1CCN(c2ccccc2OC)CC1)c1ccccc1 (stereo unspecified)	tim10-1 inh 42.3 | tim10-1 conf inactive
COC(=O)[C@H](Cc1c[nH]c2ccccc12)NC(=O)Nc1ccccc1OC	none
CC(C)(C)C1CCc2c(C(=O)N/N=C/c3cccs3)csc2C1 (stereo unspecified)	tim10-1 inh 47 | tim10-1 conf 32
COc1ccc(OC)c2nc(-c3ccc4c(c3)OCO4)ccc12	tim10-1 inh 41.2 | tim10-1 conf 34.5
CC(C)(C)C1CCc2onc(C(=O)Nc3cnn(Cc4ccc(F)cc4)c3)c2C1 (stereo unspecified)	none
CSc1nsc(/C=C/Nc2ccc(C(=O)O)cc2)c1C#N	none
CCN1CCc2c(sc(NC(=O)Nc3ccc(Cl)c(Cl)c3)c2C(N)=O)C1	none (no result: tim10-1 inh, tim23-1 inh, TIM10 inh, NALP3 yeast inh)
CC1(C)Cc2c(ccc3ccccc23)C(=O)N1	none
Oc1ccccc1-c1csc(-c2ccccc2)n1	tim10-1 inh 46 | tim10-1 conf 37
Cc1cc2c(n1-c1ccc(Br)cc1)CC(C)(C)CC2=O	tim10-1 inh 49 | tim10-1 conf 33
Cc1ccnc2c1ccc1cccnc12	tim10-1 inh 42.1 (no result: NALP1 inh) | tim10-1 conf inactive
O=C(c1cc(COc2cccc(C(F)(F)F)c2)on1)N1C[C@@H]2CCC[C@H]1C2	tim10-1 inh 45 | tim10-1 conf 34
COc1cc(/C=C/c2nc3ccccc3s2)cc(OC)c1O	tim10-1 inh 44 | tim10-1 conf inactive
N#CCCn1nc(-c2ccc([N+](=O)[O-])cc2)cc1Nc1ccccc1NC(=O)C(F)(F)F	none

High-throughput results (PubChem BioAssay)
